According to PubChem BioAssay (NCATS):
Values without a mark were called inactive. Inconclusive results are not listed. Entries that show only a call come without a potency. Activity calls are given as the source filed them. Unless noted, calls follow the shape of the dose curve; as a rule, active = well fitted curve in the direction sought with a large enough effect; inconclusive = small, poorly fitted or top-dose-only effect, or another doubt; inactive = no such curve, though single readings can be large; an effect the other way counts as inactive or inconclusive.

Legend:
[1] = qHTS Assay for Identification of Small Molecule Agonists for Thrombopoietin (TPO) Signaling Pathway (AID 917)
Protocol: NIH Molecular Libraries Screening Centers Network [MLSCN]
NIH Chemical Genomics Center [NCGC]
The thrombopoietin (TPO) signaling pathway was assayed in murine Ba/F3 cells stably transfected with the human TPO receptor and a luciferase reporter gene controlled by the Glycoprotein IIb promoter (provided by Axxam). BaF3 cells are an IL-3-dependent pro B cell line that upon TPO stimulation, undergo cell division and induce the megakaryocyte marker, Glycoprotein IIb. The assay was screened at the EC50 of TPO (26 pM) to identify activators of the pathway.
NCGC Assay Protocol Summary:
Cells were maintained at 37 C and 5% CO2in RPMI with 10% fetal bovine serum, 0.5 ng/mL murine IL-3, 100U/ml penicillin and 100 ug/ml streptomycin. Prior to plating, cells were incubated overnight in medium without IL-3. Cells were plated at 250 cells/5uL/well into white solid 1536-well plates, 23 nL of compounds were delivered by a pin tool, and 1 uL of TPO (26 pM final concentration in IL-3 deficient medium) was added. Following 24 hrs of incubation at 37 C and 5% CO2, 4 uL of Steadylite detector mix (PerkinElmer) was added, the plates incubated at room temperature for 10 min and luminescence was measured for 10 s and 2X binning by a ViewLux detector (Perkin Elmer).

[2] = target: Muscarinic acetylcholine receptor M1 (Rattus norvegicus) (UniProt P08482); experiment: qHTS Assay for Antagonists of Acetylcholine Muscarinic M1 Receptor: Kinetic Measurement of Intracellular Calcium Response (AID 943);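 also: Fluo-4 calcium signal as peak divided by basal fluorescence over 4 min; series mostly up to about 35 µM; nearly all actives have a fitted effect of over 75% in size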
Muscarinic acetylcholine receptor M1 (Rattus norvegicus), sequence (P08482 whole entry, looked up): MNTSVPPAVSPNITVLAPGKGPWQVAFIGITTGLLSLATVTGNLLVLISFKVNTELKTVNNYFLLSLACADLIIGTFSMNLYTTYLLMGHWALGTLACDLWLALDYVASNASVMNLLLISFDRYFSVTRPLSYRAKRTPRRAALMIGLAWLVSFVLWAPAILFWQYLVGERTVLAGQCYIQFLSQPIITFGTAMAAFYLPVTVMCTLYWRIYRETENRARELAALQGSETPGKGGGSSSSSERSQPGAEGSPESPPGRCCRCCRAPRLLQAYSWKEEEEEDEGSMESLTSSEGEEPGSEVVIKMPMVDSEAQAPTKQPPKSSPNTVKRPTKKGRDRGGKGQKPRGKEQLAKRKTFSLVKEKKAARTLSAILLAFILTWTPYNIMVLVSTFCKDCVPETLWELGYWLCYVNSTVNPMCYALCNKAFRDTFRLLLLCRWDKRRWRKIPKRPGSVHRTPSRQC
Summary of the method: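 CHO cells stably expressing rat M1 were loaded with no-wash Fluo-4 dye for 1 h at 37C, pre-incubated 10 min with compound, then challenged with EC80 carbachol (100 nM final); kinetic calcium read 4 min, peak/basal ratio.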

[3] = target: Muscarinic acetylcholine receptor M1 (Rattus norvegicus) (UniProt P08482); experiment: qHTS Assay for Antagonists of Acetylcholine Muscarinic M1 Receptor: Measurement of IP-One Response (AID 944); also: nearly all actives have a fitted effect of over 75% in size; also: potency is read from the fitted curve at half-maximal effect
Summary of the method: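 CHO cells expressing rat M1 receptor, recovered overnight, were pre-incubated 10 min with compound, then stimulated 30 min with carbachol at EC80 (200 nM) in LiCl-containing buffer, pH 7.4. IP1 accumulation was read by HTRF (620/665 nm).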

[4] = target: Pyruvate kinase (Leishmania mexicana) (UniProt Q27686); experiment: qHTS Validation Assay for Inhibitors of Leishmania Mexicana Pyruvate Kinase (AID 945)
Pyruvate kinase (Leishmania mexicana), sequence (Q27686 2-499 E452W): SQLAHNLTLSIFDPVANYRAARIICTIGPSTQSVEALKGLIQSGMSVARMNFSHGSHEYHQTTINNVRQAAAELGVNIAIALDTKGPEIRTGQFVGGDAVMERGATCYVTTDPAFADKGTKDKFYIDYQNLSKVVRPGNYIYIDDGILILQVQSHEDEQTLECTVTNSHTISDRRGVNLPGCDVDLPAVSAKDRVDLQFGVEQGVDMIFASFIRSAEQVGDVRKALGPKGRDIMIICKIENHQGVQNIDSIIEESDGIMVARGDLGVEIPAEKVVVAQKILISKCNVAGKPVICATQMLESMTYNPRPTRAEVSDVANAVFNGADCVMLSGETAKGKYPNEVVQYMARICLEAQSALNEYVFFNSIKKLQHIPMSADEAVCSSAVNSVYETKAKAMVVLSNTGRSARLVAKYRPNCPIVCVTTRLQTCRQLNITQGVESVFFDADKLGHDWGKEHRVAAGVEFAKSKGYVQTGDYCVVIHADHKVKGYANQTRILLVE
Summary of the method: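 Purified LmPYK (E451W mutant, 0.2 nM) was incubated 1 h at room temperature with 0.5 mM PEP and 0.1 mM ADP in 50 mM imidazole pH 7.2, 50 mM KCl, 7 mM MgCl2; ATP formed was read by PKLight luminescence, normalized to DMSO wells.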

[5] = qHTS Assay for Identification of Small Molecule Agonists for Hypoxia Response Element Signaling Pathway (AID 914; active = well fitted activation curve with a large enough effect in the signal ratio, with a control signal flat, not every such curve was filed as active; the % refers to the signal ratio; also: potency is read from the fitted curve at half-maximal effect); conditions: ME-180 (cervical carcinoma) HRE-bla reporter, beta-lactamase ratio, CoCl2, 17 h; activation: hits give high values
Summary of the method: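 AC50 values come from titration-series %Activity, taken as the 460/530nm ratio of CCF4 fluorescence (excitation 405nm). CellSensor HRE-bla ME-180 cells were treated 17 hours at 37 C with compound plus an EC50 level of CoCl2.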

[6] = Confirmation and Secondary Assay for Modulators of Hemoglobin Beta Chain Splicing at IVS2 705 locus (AID 930);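 also: HeLa cells stably expressing the EGFP-705 splicing reporter; series mostly up to about 46 µM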
Summary of the method: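 Restored EGFP fluorescence after 2-day compound exposure reports splicing correction in IVS2-705 EGFP reporter HeLa cells; positive control was 500 nM splice-blocking PNA oligo. Signal measured as well total peak GFP intensity (488 nm excitation).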

[7] = qHTS Assay for Identification of Small Molecule Antagonists for Thrombopoietin (TPO) Signaling Pathway (AID 918); conditions: TPO-dependent cell signaling reporter, antagonist mode; also: potency is read from the fitted curve at half-maximal effect; nearly all actives have a fitted effect of over 60% in size
Summary of the method: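 Murine Ba/F3 cells stably expressing human TPO receptor and a Glycoprotein IIb promoter–luciferase reporter were IL-3-starved overnight, treated with compounds plus TPO (26 pM final, its EC50) for 24 hrs at 37 C, then read by luminescence.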

[8] = Cell Viability - LYMP2-001 (AID 921);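 also: series mostly up to about 92 µM; cells exposed to compound for 24 h at 37 °C; nearly all actives have a fitted effect of over 70% in size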
Summary of the method: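 qHTS, 1536-well; lymphoblastoid cells, 24 hr compound, 37 C; ATP by CellTiter-Glo, 30 min RT; luminescence; Hill-fit AC50.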

[9] = MultiTox-Fluor Cytotoxicity Assay - LYMP1-001 - Dead Cells (AID 946);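 also: cells exposed to compound for 16 h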
Summary of the method: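 In this qHTS, 15 uM tetraoctylammonium bromide defined 100% and DMSO defined basal activity. Lymphoblastoid cells (LYMP1-001, 2500 per well) received compound for 16 hr at 37 C before a fluorogenic dead-cell substrate readout at 485/520 nm.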

[10] = MultiTox-Fluor Cytotoxicity Assay - LYMP1-001 - Live Cells (AID 947)

Structure (SMILES): CN=C(N)NCCC[C@H](N)C(=O)O
- outcome [1]: inactive
- outcome [2]: inactive
- Potency [3]: inactive
- outcome [4]: inactive

Structure (SMILES): CCCCCCCCNC(C)C(O)c1ccc(SC(C)C)cc1 (stereo unspecified)
- activation [5]: 0.942%
- outcome [6]: inactive

Structure (SMILES): CN1CCC[C@@H]1CCO[C@](C)(c1ccccc1)c1ccc(Cl)cc1
- Potency [7]: 10 µM (active)
- outcome [4]: inactive

Structure (SMILES): CCCc1ncc(C[n+]2ccccc2C)c(N)n1
- outcome [6]: inactive

Structure (SMILES): CCCN(CCC)S(=O)(=O)c1ccc(C(=O)O)cc1
- outcome [8]: inactive
- outcome [6]: inactive
- outcome [9]: inactive
- outcome [10]: inactive

Structure (SMILES): OCCOCCN1CCN(C2=Nc3ccccc3Sc3ccccc32)CC1
- outcome [6]: inactive

Structure (SMILES): C/C=C/c1ccc(O)c(OC)c1
- outcome [8]: inactive
- outcome [9]: inactive
- outcome [10]: inactive

Structure (SMILES): Nc1ccc(C(=O)NCC(=O)O)cc1
- outcome [6]: inactive

Structure (SMILES): CCCCC(CC)CN1CN(CC(CC)CCCC)CC(C)(N)C1 (stereo unspecified)
- outcome [6]: inactive

Structure (SMILES): Nc1ccc(S(=O)(=O)Nc2cnc3ccccc3n2)cc1
- outcome [6]: inactive

Structure (SMILES): CCOc1ccc(NC(C)=O)cc1
- activation [5]: 2%
- outcome [8]: inactive
- outcome [6]: inactive
- outcome [9]: inactive
- outcome [10]: inactive

Structure (SMILES): CN1CCC(OC(c2ccccc2)c2ccccc2)CC1
- outcome [6]: inactive

Structure (SMILES): CCN(CC)CCNC(=O)COc1ccc(OC)cc1
- outcome [6]: inactive

Structure (SMILES): COc1ccc(C(Cl)=C(c2ccc(OC)cc2)c2ccc(OC)cc2)cc1
- outcome [8]: inactive
- outcome [6]: inactive
- outcome [9]: inactive
- outcome [10]: inactive

Structure (SMILES): CN(C)CCC[C@@]1(c2ccc(F)cc2)OCc2cc(C#N)ccc21
- outcome [1]: inactive
- outcome [6]: inactive
- Potency [3]: 10 µM (active)
- outcome [4]: inactive

Structure (SMILES): CCCCC(CC)COC(=O)c1ccc(N(C)C)cc1 (stereo unspecified)
- outcome [8]: inactive
- outcome [9]: inactive
- outcome [10]: inactive

Structure (SMILES): CC[N+](C)(CC)CCOC(=O)C(O)(c1ccccc1)C1CCCCC1 (stereo unspecified)
- activation [5]: 1.14%

Structure (SMILES): CC(=O)NCCCCCC(=O)O
- outcome [6]: inactive

Structure (SMILES): CCOc1ccccc1C(N)=O
- outcome [8]: inactive
- outcome [9]: inactive
- outcome [10]: inactive

Structure (SMILES): COc1ccc(C(=O)c2ccccc2)c(O)c1
- outcome [8]: inactive
- outcome [6]: inactive
- outcome [9]: inactive
- outcome [10]: inactive

Structure (SMILES): O=C1C(=O)c2ccccc2C(O)=C1C1CCC(c2ccc(Cl)cc2)CC1 (stereo unspecified)
- outcome [6]: inactive

Structure (SMILES): CNCCc1ccccn1
- outcome [6]: inactive

Structure (SMILES): Oc1ccc(Cl)cc1Cc1cc(Cl)ccc1O
- outcome [8]: inactive
- outcome [6]: inactive
- outcome [9]: inactive

Structure (SMILES): COc1cc([C@H]2Oc3cc([C@H]4Oc5cc(O)cc(O)c5C(=O)[C@@H]4O)ccc3O[C@@H]2CO)ccc1O
- outcome [8]: inactive
- outcome [9]: inactive
- outcome [10]: inactive

Structure (SMILES): NS(=O)(=O)Cc1noc2ccccc12
- outcome [1]: inactive
- outcome [2]: inactive
- Potency [3]: inactive
- outcome [4]: inactive

Structure (SMILES): C=C[C@H]1CN2CC[C@H]1C[C@@H]2[C@@H](O)c1ccnc2ccc(OC)cc12
- outcome [8]: inactive
- outcome [9]: inactive
- outcome [10]: inactive

Structure (SMILES): O=C(O)c1ccc(S(=O)(=O)N(Cl)Cl)cc1
- outcome [8]: inactive
- outcome [6]: inactive
- outcome [9]: inactive
- outcome [10]: inactive

Structure (SMILES): CN(C)C(=O)Nc1ccc(Cl)c(Cl)c1
- outcome [6]: inactive

Structure (SMILES): NC(=O)c1ccccc1O
- outcome [8]: inactive
- outcome [6]: inactive
- outcome [9]: inactive
- outcome [10]: inactive

Structure (SMILES): CC(C)(C)NC[C@H](O)COc1nsnc1N1CCOCC1
- outcome [1]: inactive
- Potency [3]: inactive
- outcome [4]: inactive

Structure (SMILES): CC(=O)NO
- outcome [6]: inactive

Structure (SMILES): COc1ccc(C(=O)c2ccccc2O)c(O)c1
- Potency [5]: 5.01 µM (active)
- outcome [6]: inactive

Structure (SMILES): CCc1cc(Cl)c(OC)c(C(=O)NC[C@@H]2CCCN2CC)c1O
- Potency [5]: 10 µM (active)

Structure (SMILES): OC[C@H]1O[C@@H]2O[C@H]3[C@H](O)[C@@H](O)[C@@H](O[C@H]4[C@H](O)[C@@H](O)[C@@H](O[C@H]5[C@H](O)[C@@H](O)[C@@H](O[C@H]6[C@H](O)[C@@H](O)[C@@H](O[C@H]7[C@H](O)[C@@H](O)[C@@H](O[C@H]8[C@H](O)[C@@H](O)[C@@H](O[C@H]1[C@H](O)[C@H]2O)O[C@@H]8CO)O[C@@H]7CO)O[C@@H]6CO)O[C@@H]5CO)O[C@@H]4CO)O[C@@H]3CO
- outcome [8]: inactive
- outcome [9]: inactive
- outcome [10]: inactive

Structure (SMILES): NC(N)=NCc1cccc(I)c1
- outcome [2]: inactive
- Potency [3]: inactive
- outcome [4]: inactive

Structure (SMILES): NCCNc1cccc2ccccc12
- outcome [9]: inactive
- outcome [10]: inactive
